Bioassay records deposited in PubChem BioAssay by National Center for Advancing Translational Sciences (NCATS).
This is one part of a sample in which hits are shown more often than they occur.
ERK EGF inh: inhibitors of EGF-stimulated ERK signaling pathway | HEK293-V1b, EGF-stimulated phospho-ERK AlphaScreen | Potency, µM (series often up to 11.5 µM), for inactives: at the top dose activity change, negative = inhibition, actives largely listed as inhibitors | 130,000 tested, 0.41% active; active = well fitted inhibition curve with a large enough effect;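 note: plate controls were stimulated vehicle wells for no effect and unstimulated vehicle basal for full effect; nearly all actives have a fitted effect of over 55% in size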
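Phospho-ERK1/2 measured by AlphaScreen (SureFire) after 5 min 25 nM EGF stimulation of V1b-expressing HEK293 cells preincubated 30 min at 37C with titrated compounds; data scaled to DMSO and EGF controls, Hill-fitted AC50.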
* = called active by the depositor; ! = repeats disagree; [ ] = remark or other dose. Potency is the fitted concentration of half-maximal effect.

SMILES	ERK EGF inh
CCCCC/C=C\C/C=C\C/C=C\C/C=C\CCCCCC(=O)NCCCC(=O)O	-1%
CCC/C=C(\CCC)C(NS(=O)(=O)c1cccs1)c1ccc(C(=O)OC)cc1 (stereo not given)	2%
Clc1ccc2scc(CN3CCCCC3)c2c1	1%
O=C(c1csnn1)N1CCC2(CCCN(c3ccc(-c4ccccc4)cc3)C2)CC1	0%
N#Cc1cccnc1Nc1cccc(Cl)c1	-19%
Cc1cc(C(=O)CSc2nc3ccccc3[nH]2)c(C)n1Cc1ccco1	18µM*
Cc1cc(C(=O)CSc2nncs2)c(C)n1Cc1ccco1	14%
COc1cc(C(=O)NNc2nc3cc4c(cc3s2)OCO4)cc(OC)c1OC	6%
COc1ccc2c(c1)C(=O)[C@H](OC(=O)NCCc1ccc(OC)c(OC)c1)[C@@H](c1ccc(OC)c(Br)c1)O2	-9%
O=C(c1cc(C(F)(F)F)cc(C(F)(F)F)c1)N1CCC[C@@]2(CCN(Cc3ccncc3)C2)C1	12%
O=C(NNc1nc2cc3c(cc2s1)OCO3)c1cccc(F)c1	18µM*
C/C(N)=C(/C#N)C(=O)CSc1ccccc1F	-7%
O=C1NC[C@H](c2ccccc2)N1	-6%
Cc1cccc(CNc2nc(-c3ccc(C(=O)N(C)C)cc3)nc3ccccc23)c1	22%
O=[N+]([O-])c1ccc(N/N=C2\CC3CC=CC23)cc1 (stereo not given)	-13%
COc1cccc(Nc2ncc3nc(C)c(=O)n(CCC#N)c3n2)c1	20%
COCCn1c(=O)c(-c2cc(F)cc(F)c2)nc2cnc(OC)nc21	7%
Cc1cc(N=Nc2ccc(Cl)cc2)cc(CN2CCCC2)c1O	32µM*
O=C(Nc1ccccc1)N1CCCC2(CCN(C(=O)c3ccco3)CC2)C1	-2%
COc1ccccc1-c1ccc2ncnc(N(C)C)c2c1	22%
CCCCC[C@H](O)/C=C/[C@H]1OC(O)C[C@H](O)[C@@H]1C/C=C\CCCC(=O)O (stereo not given in full)	3%
O=C1CCC=C1C(O)c1ccccc1 (stereo not given)	-8%
O=C(Oc1ccccc1)N1CCC2(CC1)CCN(c1ccccc1)CC2	4%
CCN1C(=O)/C(=C/C2=Cc3ccccc3OC2C)SC1=S (stereo not given)	16µM*
C=CCOC(=O)C1=C(C)NC(C)=C(C(=O)OCC=C)C1/C=C/c1ccccc1	25µM*
SMILES	ERK EGF inh
O=C(COc1ccc(Cl)cc1Cl)NC(=S)Nc1ccc(CN2CCOCC2)cc1	20µM*
O=C(Nc1ccccc1)N1CC2(CCN(C(=O)c3cccc(F)c3)CC2)C1	-4%
CC1CCC(C(C)C)[C@H](OC(=O)c2ccccc2)C1 (stereo not given in full)	17%
CC1(C)C[C@](C)(C(=O)c2ccccc2)C=C1c1ccccc1	2%
COC(=O)c1c(C)nc2nonc2c1N	-9%
CC1=NN(c2ccc(Cl)cc2)C(=O)/C1=C\c1cccn1-c1ccc(S(N)(=O)=O)cc1	25µM*
Cc1cc(C(=O)CN2CCCC(C)C2)c(C)n1-c1ccc(F)cc1 (stereo not given)	-1%
COC(=O)N/N=C/c1ccc([N+](=O)[O-])o1	-11%
CCN1C(=O)/C(=C\C=C2/C=CC=CN2CC)SC1=S	25µM*
CCCONC(=O)Nc1ccccc1[N+](=O)[O-]	4%
COc1cc(CCNC(C)=O)c(C(=O)/C=C/c2cccc(OC)c2OC)cc1OC	-9%
CCc1cccc(C)c1NC(=S)NCC1CCN(c2ccc(OC)cc2)C1 (stereo not given)	10µM*
C#CCn1cc(/C=N/Nc2nc3ccccc3[nH]2)c2ccccc21	25µM*
O=C(CCn1cnc2ccccc2c1=O)Nc1nc(-c2ccc(Br)cc2)cs1	7%
COC/C=C/C1=CC2=CC(=O)C(C)(OC(=O)c3ccc(Cl)nc3)C(=O)C2=CO1 (stereo not given)	-12%
CO[C@]1(NC(=O)C2SC(=C(C(N)=O)C(=O)O)S2)C(=O)N2C(C(=O)O)=C(CSc3nnnn3C)CS[C@H]21 (stereo not given in full)	-13%[25.7 µM]
COc1ccccc1Nc1nc(-c2ccc3c(c2)NC(=O)CO3)cs1	-2%
CCCN1C(=O)/C(=C/c2ccc(N3CCOCC3)cc2)NC1=S	-4%
CCOC(=O)N/N=C/C=C/c1ccccc1[N+](=O)[O-]	9%
CNC(=O)[C@H]1O[C@@H](n2cnc3c(NCc4cccc(I)c4)ncnc32)[C@H](O)[C@H]1O	19%
N#CCCn1c(=O)c(-c2cccs2)nc2cnc(Oc3ccccc3)nc21	5%
CCC(C)C(=O)O[C@H]1C[C@@H](C)C=C2C=C[C@H](C)[C@H](CC[C@@H]3C[C@@H](O)CC(=O)O3)C21 (stereo not given in full)	8%
Cc1c(N=c2scc(-c3ccccc3)n2C)c(=O)n(-c2ccccc2)n1C	9%
COC(=O)c1cnn(-c2ccc(F)cc2F)c1/C=N/NC(N)=S	-11%[57.5 µM]
NC(=O)COC(=O)c1cccc2c1-c1ccccc1C2=O	-9%
SMILES	ERK EGF inh
O=[N+]([O-])c1c(Nc2ccccn2)cc(Cl)c2nonc12	14µM*
O=C(/C=C/c1c(C(=O)O)[nH]c2cc(Cl)cc(Cl)c12)Nc1ccccc1	-9%
COc1cccc(CNc2nc(-c3cccnc3)nc3ccccc23)c1	4%
CC(=O)Oc1cc(-c2coc3cc(OC(C)=O)c(OC(C)=O)c(OC(C)=O)c3c2=O)cc(OC(C)=O)c1OC(C)=O	8%
O=Cc1sc(=O)n(Cc2cccc(C(=O)O)c2)c1Cl	-4%[57.5 µM]
COc1cc2ncnc(NCc3ccco3)c2cc1OC	22µM*
CC(c1ccccc1)N1C(=O)/C(=C/c2ccncc2)SC1=S (stereo not given)	22µM*
COC(=O)[C@@]1(Cc2ccc(OC)cc2)[C@H]2c3cc(C(=O)N(C)C)n(Cc4ccc(C)o4)c3C[C@H]2CN1C(=O)c1ccccc1	-2%
COc1ccc(/C=C(\C#N)c2cc(OC)c(OC)cc2[N+](=O)[O-])cc1	-4%[57.5 µM]
CC(=O)c1ccc(N2CCN(C(=O)COc3ccccc3F)CC2)c(F)c1	-8%
O=C(NC1CCCC1)O[C@@H]1C(=O)c2cc(Br)ccc2O[C@H]1c1ccc2c(c1)OCO2	-4%
CCc1cc[n+](C2=C([O-])c3ccccc3C(=O)/C2=N\S(=O)(=O)c2cccs2)cc1	10%
Nc1nc(C23CC4CC(CC(C4)C2)C3)[nH]c(=O)n1	3%[57.5 µM]
Cc1cccc(C)c1NC(=S)NCCSc1ccc(Cl)cc1	3%
CCOC(=O)c1c(C)cc(O)c(C=O)c1O	3%
COC(=O)c1cccc(NC(=O)c2ccccc2)c1	-2%[57.5 µM]
COc1ccc(NC(=O)CSc2ccc3nnc(-c4cccnc4)n3n2)c(OC)c1	-2%
CCN(CC)C(=O)c1cccc2c1C(=O)c1ccccc1-2	1%
O=C1C=C(Nc2ccccc2)C(=O)c2ccccc21	25µM*
CCN1CCCC1Cn1c(-c2ccccc2)nc2c(NCCOC)nc(C)nc21 (stereo not given)	3%
CC(=O)Oc1ccc2c(c1)CCC1C2CC[C@]2(C)C(=O)CCC12 (stereo not given in full)	12%
